About 2,200 (0.71%) of roughly 310,000 compounds showed an effect of 50% or more. Effects have a minus sign here. Only a selection was taken, and strong results are over-represented in it overall.

human ether-à-go-go-related gene (hERG) potassium channel, sequence (Q12809 whole entry, looked up): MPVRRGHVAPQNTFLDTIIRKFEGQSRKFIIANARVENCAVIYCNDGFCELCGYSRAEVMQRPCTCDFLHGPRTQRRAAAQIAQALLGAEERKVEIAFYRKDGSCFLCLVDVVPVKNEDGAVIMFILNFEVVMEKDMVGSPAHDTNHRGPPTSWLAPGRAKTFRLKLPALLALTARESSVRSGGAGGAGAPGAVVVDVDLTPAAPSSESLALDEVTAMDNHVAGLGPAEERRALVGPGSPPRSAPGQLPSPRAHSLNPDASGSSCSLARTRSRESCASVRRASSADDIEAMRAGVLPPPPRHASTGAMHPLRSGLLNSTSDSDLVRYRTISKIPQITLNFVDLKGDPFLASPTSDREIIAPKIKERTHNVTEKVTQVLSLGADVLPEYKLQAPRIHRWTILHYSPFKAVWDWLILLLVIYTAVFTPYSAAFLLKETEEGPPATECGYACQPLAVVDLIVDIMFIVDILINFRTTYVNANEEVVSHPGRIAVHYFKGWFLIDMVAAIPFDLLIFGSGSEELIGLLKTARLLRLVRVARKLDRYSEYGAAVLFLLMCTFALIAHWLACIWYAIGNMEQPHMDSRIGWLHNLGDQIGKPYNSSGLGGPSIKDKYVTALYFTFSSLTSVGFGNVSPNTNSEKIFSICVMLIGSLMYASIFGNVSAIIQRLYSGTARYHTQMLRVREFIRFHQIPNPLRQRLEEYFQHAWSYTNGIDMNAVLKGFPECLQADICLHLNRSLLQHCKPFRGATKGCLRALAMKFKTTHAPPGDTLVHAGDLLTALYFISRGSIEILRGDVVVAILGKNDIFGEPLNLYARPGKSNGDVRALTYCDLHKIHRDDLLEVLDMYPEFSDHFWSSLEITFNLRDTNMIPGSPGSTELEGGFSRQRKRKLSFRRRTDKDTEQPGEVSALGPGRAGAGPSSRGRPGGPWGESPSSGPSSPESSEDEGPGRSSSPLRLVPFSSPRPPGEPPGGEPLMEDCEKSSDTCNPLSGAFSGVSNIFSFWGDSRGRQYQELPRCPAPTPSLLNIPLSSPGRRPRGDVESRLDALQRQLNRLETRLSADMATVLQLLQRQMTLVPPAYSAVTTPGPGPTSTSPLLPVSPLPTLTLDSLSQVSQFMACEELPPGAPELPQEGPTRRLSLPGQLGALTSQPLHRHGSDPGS

The assay addresses human ether-à-go-go-related gene (hERG) potassium channel (human, UniProt Q12809). Kind of assay: primary screen, population patch clamp on CHO cells stably expressing hERG; higher = less effect of the substance.
As for `CC(c1ccncn1)N(C)C(=O)c1ccc2oc(Cc3ccccc3)nc2c1` (stereo not drawn), the “hERG current change (%, negative = inhibition) at 1uM” value is recorded as 9.8%.

`Cc1ccc2nc3c(cc(C(=O)NC4CCCC4)c(=N)n3CCCn3ccnc3)c(=O)n2c1`: the “hERG current change (%, negative = inhibition) at 1uM” value worked out at -2.46%.

As for `COc1cccc(CCNC(=O)c2ccc(C#N)cc2)c1`, the “hERG current change (%, negative = inhibition) at 1uM” value was 8.19%.

Regarding `COc1ccc(F)c(CN2CCCC(CO)(Cc3cccc(Cl)c3)C2)c1` (stereo not drawn), the “hERG current change (%, negative = inhibition) at 1uM” value is 11.8%.

In the case of `Cl.Fc1ccc(C(OCCN2CCCC2)c2ccc(F)cc2)cc1`, the “hERG current change (%, negative = inhibition) at 1uM” value is listed as -37.9%.

For `O=C1CS/C(=N/N=C2C3CC4CC(C3)CC2C4)N1`, the “hERG current change (%, negative = inhibition) at 1uM” value is listed as -4.65%.

On to `C=CCn1c(SCC(=O)N2CCN(c3ccc(F)cc3)CC2)nnc1-c1cccs1`, for which the “hERG current change (%, negative = inhibition) at 1uM” value is -52.4%.

For the molecule `Cc1c(N=C2NC(=O)/C(=C/c3cccc([N+](=O)[O-])c3)S2)c(=O)n(-c2ccccc2)n1C`, the “hERG current change (%, negative = inhibition) at 1uM” value is on record as 12.1%.

On to `Cc1ccc(P(=S)(c2ccc(C)o2)N2CCOCC2)o1`, for which the “hERG current change (%, negative = inhibition) at 1uM” value is 3.25%.

With `Nc1nc(SCC(=O)c2ccc([N+](=O)[O-])cc2)n[nH]1`, the “hERG current change (%, negative = inhibition) at 1uM” value was 1.72%.

Consider `COCCCNC(=O)c1cc2c(=O)n(C)c3ccccc3c2n1C`, for which the “hERG current change (%, negative = inhibition) at 1uM” value is given as -8.02%.

`Cc1cc(Nc2cccc([N+](=O)[O-])c2)c2cccc(C)c2n1.Cl`: the “hERG current change (%, negative = inhibition) at 1uM” value is -73.5%.

As to `Cc1ccc(S(=O)(=O)N2CCN(C(=O)CSc3ncc(C(F)(F)F)cc3Cl)CC2)cc1`, the “hERG current change (%, negative = inhibition) at 1uM” value is on record as 11.1%.

As for `COc1ccc(OCC(=O)Nc2cc(-c3nn4c(C)nnc4s3)ccc2C)cc1`, the “hERG current change (%, negative = inhibition) at 1uM” value was found to be 3.66%.

Turning to `Cc1c(C)c2ccc(OCC(=O)NCCCn3ccnc3)c(C)c2oc1=O`, the “hERG current change (%, negative = inhibition) at 1uM” value was -11.1%.

`Cc1ccc(C)c(S(=O)(=O)N2CCCOC2CNC(=O)C(=O)NC2CC2)c1` (stereo not drawn): the “hERG current change (%, negative = inhibition) at 1uM” value is reported as 19.9%.

As for `COc1ccccc1N1CCN(CCN(C(=O)c2ccc(F)cc2)c2ccccn2)CC1.Cl`, the “hERG current change (%, negative = inhibition) at 1uM” value is -57.8%.

As to `O=C(COc1ccccc1)N1CCN(C2CCCC2)CC1.O=C(O)C(=O)O`, the “hERG current change (%, negative = inhibition) at 1uM” value was 8.65%.

Turning to `O=C(N1CCC(n2nc(-c3ccccc3)oc2=O)CC1)C1(c2ccc(Cl)cc2)CC1`, the “hERG current change (%, negative = inhibition) at 1uM” value worked out at 7.63%.

Regarding `Cc1nn2c(NCCOCCO)c3c(nc2c1-c1ccccc1)CCCC3`, the “hERG current change (%, negative = inhibition) at 1uM” value was -75.3%.

Turning to `COc1ccc(C(=O)N2CCCN(C)CC2)c(OC)c1`, the “hERG current change (%, negative = inhibition) at 1uM” value was 11%.

As for `Cc1ccc(S(=O)(=O)CC(=O)c2ccc(C(C)(C)C)cc2)cc1`, the “hERG current change (%, negative = inhibition) at 1uM” value was 2.43%.

With `COc1ccc(NC(=O)C2CCCN(S(=O)(=O)c3ccc(Cl)cc3)C2)cc1OC` (stereo not drawn), the “hERG current change (%, negative = inhibition) at 1uM” value is reported as 10.9%.

With `O=C(c1ccco1)N1CCN(C(=O)c2ccc(-c3ccccc3Cl)o2)CC1`, the “hERG current change (%, negative = inhibition) at 1uM” value is reported as -13.8%.

Regarding `COC(=O)c1[nH]c2ccccc2c1NC(=O)CN1CCN(C/C=C/c2ccccc2)CC1`, the “hERG current change (%, negative = inhibition) at 1uM” value is -84.4%.

For `COc1ccc(N2CCN(C(=O)c3cccc(NC(=O)c4ccco4)c3)CC2)cc1`, the “hERG current change (%, negative = inhibition) at 1uM” value is on record as -8.07%.

Turning to `CN(CC1CCCCO1)C(=O)c1cc(COc2ccc(F)cc2Cl)on1` (stereo not drawn), the “hERG current change (%, negative = inhibition) at 1uM” value is listed as -74.4%.

As to `O=C1CCN(C(=O)Cc2ccccc2[N+](=O)[O-])CC1`, the “hERG current change (%, negative = inhibition) at 1uM” value is on record as 14.3%.

As to `COCCN(CC1CCCN(C2Cc3ccccc3C2)C1)C(=O)c1ccc(C(C)=O)cc1` (stereo not drawn), the “hERG current change (%, negative = inhibition) at 1uM” value is reported as -51.9%.

`COc1ccccc1/C=c1\sc2nc(-c3ccco3)nn2c1=O`: the “hERG current change (%, negative = inhibition) at 1uM” value is listed as 17.5%.

For the molecule `Cc1ccc(NC(=S)NC(=O)c2ccc(Br)o2)c(C)c1`, the “hERG current change (%, negative = inhibition) at 1uM” value is 13.3%.

Turning to `O=C(COC(=O)c1nc(Cl)ccc1Cl)Nc1ncc(Cl)cc1Cl`, the “hERG current change (%, negative = inhibition) at 1uM” value was 14.4%.

For `c1ccc(CCC2CCCCN2Cc2cn[nH]c2-c2cc3ccccc3o2)nc1` (stereo not drawn), the “hERG current change (%, negative = inhibition) at 1uM” value is on record as -67%.

Consider `Cc1cccc(N2C(=O)NC(=O)/C(=C\c3cnn(-c4ccccc4)c3)C2=O)c1`, for which the “hERG current change (%, negative = inhibition) at 1uM” value came out at 12.6%.

`Cc1cc(N2CCN(c3ccccc3)CC2)n2ncnc2n1`: the “hERG current change (%, negative = inhibition) at 1uM” value is -7.73%.

`Cc1ccccc1[C@]1(C)ON(c2ccccc2C(F)(F)F)C1=O`: the “hERG current change (%, negative = inhibition) at 1uM” value turned out to be 14.2%.

Take `O=[N+]([O-])c1cccc(CN2CCC(Cc3ccccc3)CC2)c1`: the “hERG current change (%, negative = inhibition) at 1uM” value came to -45.6%.

Consider `COc1ccc(/C=N/NC(=O)c2ccncc2)cc1CN1CCOCC1`, for which the “hERG current change (%, negative = inhibition) at 1uM” value is listed as 6.59%.

Consider `OC1CCCN(CC(O)COC(c2ccccc2)c2ccccc2)C1` (stereo not drawn), for which the “hERG current change (%, negative = inhibition) at 1uM” value is given as 1.02%.

Turning to `CCOC(=O)C1(CCOc2ccccc2)CCN(Cc2ccc3c(c2)OCCO3)CC1`, the “hERG current change (%, negative = inhibition) at 1uM” value is -25.8%.

`CCN(CC)CCCN=Cc1c(O)n(Cc2ccccc2)c(=O)c2ccccc12`: the “hERG current change (%, negative = inhibition) at 1uM” value is -77.3%.

With `COc1ccc(C2=NOC(C(=O)NCc3cccs3)C2)cc1` (stereo not drawn), the “hERG current change (%, negative = inhibition) at 1uM” value was 21.3%.

Consider `COCCN(CC1CCCN(C2Cc3ccccc3C2)C1)C(=O)CCSC` (stereo not drawn), for which the “hERG current change (%, negative = inhibition) at 1uM” value was -4.27%.

With `CCCCCCC(=O)Nc1ccc(Cl)cn1`, the “hERG current change (%, negative = inhibition) at 1uM” value is recorded as 12.1%.

Consider `C=C(C)Cn1c(SCC#N)nc2ccccc2c1=O`, for which the “hERG current change (%, negative = inhibition) at 1uM” value is recorded as 3.85%.

For the molecule `O=C(c1ccc(F)cc1)C1CCN(Cc2cn[nH]c2-c2ccccc2)CC1`, the “hERG current change (%, negative = inhibition) at 1uM” value is reported as -84.2%.

Consider `COc1ccc(CNC(=O)C2CSC(=O)C2)cc1` (stereo not drawn), for which the “hERG current change (%, negative = inhibition) at 1uM” value worked out at 8.88%.

Take `CCC(=O)Nc1ccc(Oc2ccc3c(c2)C(=O)N(c2ccc(O)cc2)C3=O)cc1`: the “hERG current change (%, negative = inhibition) at 1uM” value is reported as 13.7%.

`O=C(CNC(=O)/C(=C\c1ccc(Br)cc1)NC(=O)c1ccccc1)OCc1ccccc1`: the “hERG current change (%, negative = inhibition) at 1uM” value amounted to -48%.

In the case of `Cc1ccc(NC(=O)CCC(=O)NNC(=O)COc2ccccc2)c(C)c1`, the “hERG current change (%, negative = inhibition) at 1uM” value is reported as 7.32%.

For `COc1cc(NC(=O)CSc2ncnc3scc(-c4ccccc4)c23)c(C(=O)O)cc1OC`, the “hERG current change (%, negative = inhibition) at 1uM” value is 11.2%.

In the case of `O=C(CCc1nnc2n(CCc3ccccc3)c(=O)c3ccccc3n12)NCCCN1CCCCC1`, the “hERG current change (%, negative = inhibition) at 1uM” value was determined as -9.25%.

Take `Cc1cccc(OCC(O)Cn2c(=N)n(CCN3CCCCC3)c3ccccc32)c1.Cl` (stereo not drawn): the “hERG current change (%, negative = inhibition) at 1uM” value is given as -59.8%.

Take `CC1=[N+]([O-])C2(N)CCc3nonc3C2(O)C1` (stereo not drawn): the “hERG current change (%, negative = inhibition) at 1uM” value is given as 6.29%.

With `CCOc1ccc(OCC(=O)OCC(=O)N(CC(C)C)c2c(N)n(Cc3ccccc3)c(=O)[nH]c2=O)cc1`, the “hERG current change (%, negative = inhibition) at 1uM” value is given as 5.08%.

In the case of `COc1ccc(CCNCc2cc3ccc(C)cc3[nH]c2=O)cc1OC`, the “hERG current change (%, negative = inhibition) at 1uM” value was -53.5%.

As to `COc1cc(/C=N/N2CCN(Cc3ccc(Cl)cc3)CC2)cc(Br)c1O`, the “hERG current change (%, negative = inhibition) at 1uM” value amounted to 9.38%.

`CC(C)c1csc(CN2CCN(Cc3ccc(F)cc3)C(CCO)C2)n1` (stereo not drawn): the “hERG current change (%, negative = inhibition) at 1uM” value turned out to be -4.26%.

`COc1ccc(-n2nc([N+](=O)[O-])c(=NC3CCN(Cc4ccccc4)CC3)n2O)cc1`: the “hERG current change (%, negative = inhibition) at 1uM” value is -6.46%.

Consider `O=C(NC1CCN(Cc2ccccc2)CC1)C1CCCN(c2nnc(-n3cccc3)s2)C1` (stereo not drawn), for which the “hERG current change (%, negative = inhibition) at 1uM” value is listed as -65.2%.

(Values after article PMC4336329 (PLoS ONE, 2015).)
